Structures are written as SMILES. Activity calls are given as the source filed them.

One experiment addresses Albumin (Bos taurus) (UniProt P02769). Briefly: compounds binding labelled BSA control protein – biochemical, small-molecule microarray, Alexa647 label, 635/667 nm fluorescence, artefact control for SMM control protein annotation, profiling panel (AID 1118).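 Also: score merges 667 nm emission intensity and signal-to-noise per printed compound spot.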 The conditions noted are these: BSA-A647 binding, fluorescence 635 nm, higher = more signal.
Experiment [1] can be described thus: probe aXIP binding to arrayed compounds – biochemical, NeuroSMM set, 635/667 nm fluorescence, primary screen (AID 1119).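 Also: probe is the protein aXip251-270 applied at 1 µg/mL to compound-printed slides; binding of probe to printed compounds measured as 667 nm fluorescence plus signal to noise.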 The conditions noted are these: small-molecule microarray, higher = more signal, called active from +8 up or from −8 down.
The nature of experiment [2]: probe aNOTCH3 binding on compound microarray – biochemical, small-molecule microarray, 635/667 nm fluorescence, primary screen (AID 1120).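 Also: probe is a biotin-tagged antibody raised against NOTCH3 rather than NOTCH3 protein; score merges spot fluorescence near 667 nm with spot signal to noise.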 The conditions noted are these: higher = more signal.
Experiment [3] is described as follows: probe aNOTCH2 binding on compound microarray – biochemical, small-molecule microarray, 635/667 nm fluorescence, primary screen (AID 1121).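 Also: score merges feature fluorescence read at 667 nm with its signal to noise.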 The conditions noted are these: higher = more signal.
The target of experiment [4] is Carbonic anhydrase 2 (Homo sapiens) (UniProt P00918). Briefly: compounds binding carbonic anhydrase 2 – biochemical, small-molecule microarray, Alexa647-labelled CAII, profiling panel (AID 1122). Particulars: CAII-A647 binding fluorescence, higher = more signal.
Experiment [5] in a line: COS7 lysate on small-molecule microarray, probe aHis, 635 nm (AID 1123).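 Also: z-score combines 667nm fluorescence intensity with signal-to-noise per printed compound spot.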 The conditions noted are these: COS7 cell lysate, fluorescence, higher = more signal.
Experiment [6] is described as follows: probe aLAP1 signal on lysate-treated microarray – cell lysate, small-molecule microarray, COS7 lysate, primary screen (AID 1124).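 Also: lysate comes from COS7 cells expressing LAP1 and is applied at 0.3 µg/mL; score merges spot fluorescence near 667 nm with signal-to-noise over triplicate slides.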 The conditions noted are these: probe aLAP1, fluorescence, higher = more signal.
The subject of a further experiment is Sam68 (KHDRBS1). Description: compounds binding KHDRBS1 protein – biochemical, small-molecule microarray, 635 nm fluorescence, primary screen (AID 1125).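 Also: score merges 667 nm channel intensity with signal to noise over triplicate slides.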 Particulars: higher = more signal.
Experiment [7] concerns Chordin-like protein 2 (CHRDL2). Briefly: compounds binding chordin-like 2 – biochemical, small-molecule microarray, 635 nm fluorescence, primary screen (AID 1126).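 Also: printed compound slides probed with Chrdl2 protein at 4 µg/mL for 1 h at 4 C; score merges 667 nm emission intensity with signal to noise over three replicate slides.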 Particulars: fluorescence 635 nm, higher = more signal.
In experiment [8] the target is Concanavalin-A (Canavalia ensiformis) (UniProt P02866). Briefly: compounds binding concanavalin A lectin – biochemical, small-molecule microarray, Alexa647 label, 635 nm, artefact control for SMM control protein annotation, primary screen (AID 1127).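 Also: z combines 667 nm emission intensity with signal-to-noise across three replicate slides.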 Particulars: ConA-A647 binding fluorescence, higher = more signal.
Concanavalin-A (Canavalia ensiformis), sequence (P02866 whole entry, looked up): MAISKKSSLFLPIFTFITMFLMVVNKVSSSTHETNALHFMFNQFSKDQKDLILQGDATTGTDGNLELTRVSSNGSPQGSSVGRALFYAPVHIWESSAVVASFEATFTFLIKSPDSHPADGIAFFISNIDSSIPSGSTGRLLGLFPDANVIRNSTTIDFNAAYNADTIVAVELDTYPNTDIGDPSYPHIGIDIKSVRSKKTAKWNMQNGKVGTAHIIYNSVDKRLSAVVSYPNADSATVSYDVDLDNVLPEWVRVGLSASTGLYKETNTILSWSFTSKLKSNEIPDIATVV

Albumin (Bos taurus), sequence (P02769 whole entry, looked up): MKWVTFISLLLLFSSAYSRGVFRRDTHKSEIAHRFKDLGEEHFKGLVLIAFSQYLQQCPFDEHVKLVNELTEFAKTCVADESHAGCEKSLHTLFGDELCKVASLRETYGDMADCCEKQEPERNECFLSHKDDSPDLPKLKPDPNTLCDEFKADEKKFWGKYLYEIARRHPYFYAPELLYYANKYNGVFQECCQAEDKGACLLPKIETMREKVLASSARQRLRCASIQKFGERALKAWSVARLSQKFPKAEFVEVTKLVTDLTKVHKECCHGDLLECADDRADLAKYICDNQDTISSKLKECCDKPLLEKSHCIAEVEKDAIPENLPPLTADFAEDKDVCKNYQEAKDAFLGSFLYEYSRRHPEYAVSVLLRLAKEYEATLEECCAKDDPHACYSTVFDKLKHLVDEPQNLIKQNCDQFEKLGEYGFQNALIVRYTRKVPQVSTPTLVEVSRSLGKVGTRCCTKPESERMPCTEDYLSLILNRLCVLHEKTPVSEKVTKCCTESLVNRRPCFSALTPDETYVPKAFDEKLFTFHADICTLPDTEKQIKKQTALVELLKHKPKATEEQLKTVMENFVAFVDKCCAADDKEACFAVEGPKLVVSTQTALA

As for `NCCCCCNC(=O)[C@@H]1C[C@@H]2C(=O)N[C@@H](CCCCN)C(=O)N2[C@@H]1c1cccc(OCCO)c1`, the composite z-score is 0.104 with Albumin (Bos taurus); -0.0168 in experiment [2]; -0.0637 in experiment [3]; -0.153 in experiment [4]; 0.043 in experiment [5]; 1.55 in [6]. For the same compound, the composite z-score was 0.668 in the experiment with Sam68 (KHDRBS1), 1.18 in experiment [7] and -0.0079 in experiment [8]. In addition, the composite Z-score in experiment [1] is 0.416 (inactive).
Consider `COc1ccc(C(O)C2C=CC3C(=O)N(c4ccccc4)C(=O)C3N2Nc2ccccc2)cc1OCc1ccccc1` (stereo not given), for which the composite z-score in the experiment with Albumin (Bos taurus) is 0.853; in [2], 0.505; in [3], -0.0798; in experiment [4], 0.503; in experiment [5] it was 3.06; in experiment [6] it was 0.0392. The composite z-score in the experiment with Sam68 (KHDRBS1) was 1.31; in experiment [7], -0.356; in [8], 1.09. Besides, in [1], the composite Z-score is 0.153 (inactive).
Consider `COc1c(C)cc(-c2cc3c(c(Cc4ccccc4)n2)[Si](C(C)C)(C(C)C)OC3)cc1C`, for which the composite z-score is 0.0401 in the experiment with Albumin (Bos taurus); -0.0881 in experiment [2]; -0.0907 in experiment [3]; -0.143 in experiment [4]; 0.0246 in [5]; -0.269 in experiment [6]. Also, the composite z-score in the experiment on Sam68 (KHDRBS1) amounted to 0.0189; in experiment [7] it was 0.198; in experiment [8], 0.0652. Besides, in [1], the composite Z-score is -0.014 (inactive).
Take `C=CC1c2cc(O)c(OC)cc2CCN1Cc1sc2ccccc2c1Cl` (stereo not given): the composite z-score is 0.854 with Albumin (Bos taurus); 0.177 in experiment [2]; -0.0772 in experiment [3]; 0.79 in experiment [4]; 1.46 in experiment [5]; 0.381 in experiment [6]. For the same compound, the composite z-score in the experiment with Sam68 (KHDRBS1) worked out at 0.807; in [7], 0.575; in experiment [8], 0.859. The composite Z-score in [1] is -0.967 (inactive).
In the case of `CC(C)NC(=O)[C@@]1(C)c2ccccc2C(=O)N(C(C)C)[C@H]1c1ccc(CO)cc1`, the composite z-score was 0.177 with Albumin (Bos taurus); -0.471 in experiment [2]; -0.132 in experiment [3]; 0.541 in [4]; 2.61 in [5]; -0.217 in experiment [6]. For the same compound, the results for the composite z-score (in the experiment on Sam68 (KHDRBS1); in [7]; in experiment [8]) were 0.121, -2.33 and -0.233, respectively. Further, in experiment [1], the composite Z-score was 0.22 (inactive).
`Cc1ccc(C(C)CC(O)C2C=CC3C(=O)N(c4ccccc4)C(=O)C3N2Nc2ccc(C(C)C)cc2)o1` (stereo not given): the composite z-score was found to be 0.935 with Albumin (Bos taurus); 0.126 in experiment [2]; 0.299 in [3]; 0.541 in experiment [4]; 1.33 in [5]; 0.835 in experiment [6]. Also, the composite z-score in the experiment with Sam68 (KHDRBS1) was 1.28; in experiment [7], -0.527; in [8], 1.15. Also, the composite Z-score in experiment [1] is -0.263 (inactive).
As to `C[C@H]1ON(c2ccc(C(=O)OC(C)(C)C)cc2)[C@@H](c2ccc(O)cc2)[C@@H]1C(=O)N1C(=O)OC[C@@H]1c1ccccc1`, the composite z-score with Albumin (Bos taurus) was 0.393; in [2], 0.0218; in [3] it was -0.126; in [4] it was 0.454; in experiment [5] it was 0.741; in experiment [6], 0.295. The values for the composite z-score (in the experiment with Sam68 (KHDRBS1); in experiment [7]; in [8]) were 1.32, 0.456 and 0.768, respectively. Further, the composite Z-score in [1] was -0.281 (inactive).
For the compound `COc1c(C)cc(-c2cc3c(c(-c4ccccc4)n2)[Si](C(C)C)(C(C)C)OC3)cc1C`, the composite z-score in the experiment with Albumin (Bos taurus) is 0.247; in [2], -0.116; in experiment [3], -0.21; in experiment [4], -0.185; in experiment [5], -0.591; in experiment [6], -0.154. Moreover, the values for the composite z-score (in the experiment with Sam68 (KHDRBS1); in experiment [7]; in [8]) were -0.5, 0.652 and 0.134, respectively. Also, the composite Z-score in experiment [1] was 0.478 (inactive).
On to `CCOC(=O)C1=CC[C@@H](c2cc(Cl)ccc2Cl)N(S(=O)(=O)c2ccc(C)cc2)[C@H]1c1ccc(OC)cc1`, for which the composite z-score stood at 0.596 with Albumin (Bos taurus); 0.258 in experiment [2]; 0.586 in experiment [3]; 0.25 in experiment [4]; 0.515 in experiment [5]; 0.325 in [6]. The figures for the composite z-score (in the experiment on Sam68 (KHDRBS1); in experiment [7]; in [8]) were -0.0808, -0.362 and -1.21, respectively. In addition, in [1], the composite Z-score is 0.552 (inactive).
Regarding `CCOC(=O)[C@H]1C/C=C/C[C@H](C(=O)OCC)C(=O)O[C@H]2[C@@H](OC)O[C@H](CO)[C@@H](OC(=O)CCc3ccccc3)[C@@H]2OC1=O`, the composite z-score was 0.191 in the experiment with Albumin (Bos taurus); 0.996 in experiment [2]; 0.0519 in experiment [3]; -0.207 in experiment [4]; -0.188 in experiment [5]; 0.715 in [6]. Besides, the composite z-score with Sam68 (KHDRBS1) is -0.378; in [7], -0.203; in [8], -0.233. In addition, in experiment [1], the composite Z-score was 0.476 (inactive).
For the compound `COC(=O)[C@@]1(Cc2ccccc2)[C@H]2c3cc(C(=O)N4CCCC4)n(Cc4cc(F)cc5c4OCOC5)c3C[C@H]2CN1C(=O)c1ccccc1`, the composite z-score stood at 1.11 with Albumin (Bos taurus); 0.218 in experiment [2]; 0.163 in experiment [3]; 0.553 in experiment [4]; 2.57 in [5]; 0.141 in experiment [6]. The composite z-score was 0.797 in the experiment with Sam68 (KHDRBS1), -0.233 in experiment [7] and 0.511 in experiment [8]. Also, the composite Z-score in experiment [1] was 0.143 (inactive).
`COC(=O)[C@@]1(Cc2ccc(OC)cc2)[C@H]2c3cc(C(=O)N(C)C)n(Cc4ccccc4)c3C[C@H]2CN1C(=O)c1ccccc1`: the composite z-score was 0.864 with Albumin (Bos taurus); 0.0372 in experiment [2]; -0.0505 in experiment [3]; 0.366 in experiment [4]; 1.86 in experiment [5]; 0.421 in experiment [6]. Further, the composite z-score with Sam68 (KHDRBS1) was 0.92; in [7], -0.393; in experiment [8], 0.435. The composite Z-score in [1] is -0.96 (inactive).
For `[N-]=[N+]=NCc1ccccc1C[C@@]1(C(N)=O)N=C(c2ccc(OCCCO)cc2)O[C@@H]1c1ccccc1CN=[N+]=[N-]`, the composite z-score was 0.757 with Albumin (Bos taurus); 0.105 in experiment [2]; -0.0386 in experiment [3]; 0.549 in experiment [4]; 1.5 in experiment [5]; 0.383 in experiment [6]. Besides, the composite z-score in the experiment on Sam68 (KHDRBS1) is 1.29; in [7] it was -0.464; in experiment [8], 0.792. Further, the composite Z-score in experiment [1] was 1.22 (inactive).
On to `COCCCNC(=O)[C@]1(CCC(=O)OC(C)(C)C)N=C(c2ccc(OCCCO)cc2)O[C@@H]1c1ccccc1`, for which the composite z-score was 0.968 with Albumin (Bos taurus); 0.246 in experiment [2]; 0.221 in experiment [3]; 0.871 in [4]; 3.17 in experiment [5]; 0.62 in [6]. Also, the composite z-score in the experiment on Sam68 (KHDRBS1) was 0.881; in experiment [7], -0.0833; in experiment [8], -0.354. Besides, the composite Z-score in [1] is 0.977 (inactive).
On to `CCCCN1CC=CC23O[C@@H]4C=CCOC(=O)[C@@H]4[C@H]2C(=O)N(CCCO)[C@@H]3C1=O` (stereo not given in full), for which the composite z-score is 0.335 in the experiment with Albumin (Bos taurus); -0.321 in [2]; -0.179 in experiment [3]; 0.868 in experiment [4]; 0.726 in [5]; 0.95 in [6]. Further, the values for the composite z-score (in the experiment on Sam68 (KHDRBS1); in experiment [7]; in experiment [8]) were 0.237, -0.565 and -0.926, respectively. The composite Z-score in experiment [1] is 0.064 (inactive).
In the case of `CC(CO)N1C(=O)[C@@H]2C3C(=O)OCCC/C=C\[C@H]3OC23C=CCN(Cn2nnc4ccccc42)C(=O)[C@@H]13` (stereo not given in full), the composite z-score with Albumin (Bos taurus) is 0.717; in experiment [2], -0.192; in experiment [3], -0.14; in experiment [4], 0.869; in experiment [5], -0.202; in experiment [6], -0.237. Also, the composite z-score was -1.07 in the experiment on Sam68 (KHDRBS1), 0.034 in experiment [7] and -1.01 in [8]. Moreover, in experiment [1], the composite Z-score was 0.323 (inactive).
